Screening data (PubChem)
Shown are actives, neighbours in structure and some others; about 8.3% of the full set was active somewhere.
Giardia FBPA inh: qHTS Assay for Inhibitors of Fructose-1,6-bisphosphate Aldolase from Giardia Lamblia; A8B2U2; purified Giardia FBPA; Potency, µM (doses to about 59.6 µM), without a hit: at the top dose activity, negative = inhibition, actives largely listed as inhibitors; actives 0.71% (n = 290,000); AID 2451, 2010; also: potency is read from the fitted curve at half-maximal effect; nearly all actives have a fitted effect of over 55% in size
Target sequence (A8B2U2 whole entry, looked up): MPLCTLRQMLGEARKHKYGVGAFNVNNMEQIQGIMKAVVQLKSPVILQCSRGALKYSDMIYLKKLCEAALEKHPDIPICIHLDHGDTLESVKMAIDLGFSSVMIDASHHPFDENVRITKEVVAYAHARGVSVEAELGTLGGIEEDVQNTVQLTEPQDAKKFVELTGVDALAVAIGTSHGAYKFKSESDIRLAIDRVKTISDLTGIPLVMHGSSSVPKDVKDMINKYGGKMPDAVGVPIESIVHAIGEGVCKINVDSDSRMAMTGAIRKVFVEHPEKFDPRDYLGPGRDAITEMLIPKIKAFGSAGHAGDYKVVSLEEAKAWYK
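Giardia FBPA (40 nM reagent) was preincubated 10 min at RT with compound (up to 57.5 uM final), then substrate plus GAPDH/TPI/NAD/arsenate coupling system with diaphorase/resazurin was added; resorufin fluorescence (525/598 nm) was read after 20 min.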
HCV inh: qHTS Assay for Inhibitors of Hepatitis C Virus (HCV). Huh7.5.1 HCVcc-Cre infection, luciferase reporter, 44 h. Potency, µM (titrated, usually from 41.8 µM), without a hit: at the top dose activity change, negative = inhibition, most hits filed as inhibitors. AID 651820, 2012. actives 3.4% (n = 340,000); also: potency is read from the fitted curve at half-maximal effect
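Antiviral activity was scored by luciferase reporter output from cells infected with HCVcc-Cre (~0.5 moi) in presence of compound, 44 h infection period, cells seeded 1,000/well 4 h prior.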
LASV entry inh: qHTS for Inhibitors of binding or entry into cells for Lassa Virus; actives 1.2% (n = 300,000); AID 540256, 2011; Lassa virus pseudotype entry inhibition, cell reporter; Potency, µM (doses to about 37.9 µM), for inactives: at the top dose activity change, negative = inhibition, usual class: inhibitors; calls by dose curve; tested in HEK293 cells; also: potency is read from the fitted curve at half-maximal effect; nearly all actives have a fitted effect of over 50% in size
FMDV antiviral: High Throughput Screening for Foot and Mouth Disease Virus Antivirals; FMDV antiviral cell-based qHTS; Potency, µM (top dose mostly 57.9 µM), for the others: at the top dose activity change, negative = inhibition, most hits filed as inhibitors; actives 1.2% (n = 410,000); calls by dose curve; tested in HEK293T cells; also: read-out not given here; potency is read from the fitted curve at half-maximal effect; nearly all actives have a fitted effect of over 45% in size
Marburg entry inh: qHTS for inhibitors of binding or entry into cells for Marburg Virus. actives 1.8% (n = 300,000). AID 540276, 2011. Potency, µM (series often up to 37.8 µM), for inactives: at the highest dose activity change, negative = inhibition, most hits filed as inhibitors. Marburg virus pseudotyped entry inhibition, cell reporter; calls by dose curve; tested in HEK293 cells; also: potency is read from the fitted curve at half-maximal effect
HCMV inh: qHTS Assay for inhibitors of the human cytomegalovirus (HCMV); actives 4.5% (n = 410,000); activity change, negative = inhibition, % at 57.5 µM; HFF cells, HCMV-luciferase reporter, 72 h; stronger effect = lower value; AID 1259415, 2018; in the data active = activity change below about -60%; inconclusive = no clear call, values can overlap the other calls; inactive = above about -39%
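HFF cells seeded 16 h at 37C, treated with compounds, infected with luciferase-reporter HCMV at MOI 1 PFU/cell; luciferase read at 72 h post infection, normalized to buffer-only and Salinomycin controls.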
* hit, by the source's call; ? = inconclusive; . = no result given; [ ] = remark or other dose. Unless noted, calls follow the shape of the dose curve; as a rule, active = well fitted curve in the direction sought with a large enough effect; inconclusive = small, poorly fitted or top-dose-only effect, or another doubt; inactive = no such curve, though single readings can be large; an effect the other way counts as inactive or inconclusive. % is scaled to controls: 0 for no effect and ±100 for the full control effect.

SMILES	Giardia FBPA inh	HCV inh	LASV entry inh	FMDV antiviral	Marburg entry inh	HCMV inh
COc1ccc(C(=O)N2CCC3(CC2)CN(Cc2ccc(C#N)cc2)C3)cc1	-2%	.	.	-14%	.	.
COc1ccc(C2Nc3ccccc3C(=O)N2Cc2ccco2)cc1COc1ccc([N+](=O)[O-])cc1 (centres undefined)	2%	?	?	-17%	?	-35
c1ccc2nc(N3CCCC3)c(N3CCCC3)nc2c1	-1%	-19%	5%	-20%	-2%[46.1 µM]	-7
CCCCNC(=O)N[C@H]1CC[C@@]23CCCN2C(=O)CCC[C@H]3C1Cc1ccccc1 (some centres undefined)	.	.	.	.	.	-6
CCn1c(=O)cc(SCC(=O)Nc2cccc(SC)c2)c2ccccc21	?	?	?	20µM*	-14%	-32
N#Cc1cccc(-c2nccc(-n3ccnc3)n2)c1	-3%	.	.	-7%	.	.
CCCCCC(O)/C=C/C=C\CCCCCCCC(=O)O (centres undefined)	3%	.	.	.	.	.
CCc1ccc2[nH]c(=O)c(C3C(C#N)=C(N)Oc4c3ccc3cccnc43)cc2c1 (centres undefined)	-5%	11µM*	-17%	-3%	?	-4
OC(CCN1CCCC1)(c1ccccc1)C1CCCCC1 (centres undefined)	-7%	3%[8.37 µM]	?	0%	?	-60*
O=C1O/C(=C/Br)CCC1c1cccc2ccccc12 (centres undefined)	4%	.	21µM*	.	10µM*	.
O=C(CC1C(=O)NCCN1Cc1cccc(Oc2ccccc2)c1)NCCc1ccccn1 (centres undefined)	-20%	-22%	6.3µM*	-17%	?	23
CCCCN(CC)C(=O)Nc1ccc2c(c1)N(C)C(=O)c1ccccc1S2	.	.	?	-21%	?	-8
O=C(Cn1c(=O)nc(-c2ccccc2)c2cc(Cl)ccc21)NCCCc1ccccc1	.	.	-4%[46.1 µM]	-14%	-17%[46.1 µM]	16
CCOc1c(OC(C)=O)ccc(/C=C/c2ccc3cccc(OC(C)=O)c3n2)c1[N+](=O)[O-]	.	8.9µM*	?	23%	10%	26
Cc1ccc(Nc2cc(C)nc3nc(C)nn23)c(C)c1	6%	-7%[8.37 µM]	-19%	0.71µM*	0%	-12
CC[N+](CC)(CC)CCOc1ccc(/C=C\c2ccccc2)cc1	0%	.	.	-26%	.	.
CC(=O)N1CCN(c2ccnc3cc(Cl)ccc23)CC1	1%	21%	17%[46.1 µM]	-13%	0%[46.1 µM]	?
CCN(CC)c1ccc2c(Cl)c(Br)c(=O)oc2c1	2%	?	?	?	?	.
COc1cc(NC(=S)NC(=O)c2ccccc2F)ccc1NC(=O)c1cccs1	4%	?	.	-2%	.	-23
CCN(CC)c1ccc(/C=N/NC(=S)NCc2ccc(OC)cc2)cc1	4%	?	3.7µM*	-6%	?	16
Cc1cccc(C(=O)N2CCCC(c3nc(-c4ccc(F)cc4)no3)C2)c1 (centres undefined)	10%	13µM*	-7%	-22%	-6%	7
COc1ccccc1Nc1c2c(nc3ccc(NC(=O)c4ccccc4F)cc13)CCCC2	.	.	?	?	3.2µM*	-100*
Cc1c(C(=O)Nc2ccc(C(=O)Nc3ccccc3)cc2)cccc1[N+](=O)[O-]	12%	?	17%[46.1 µM]	-2%	0%[46.1 µM]	?
CCOC(=O)/C=c1\s/c(=C\c2ccccc2C)c(=O)n1CC(=O)NCc1ccc2c(c1)OCO2	11%	-1%	-20%	19%	-27%	3
Cc1ccc(-c2cc(C(F)F)nc(N3CCOCC3)n2)cc1	0%	5.6µM*	-5%[46.1 µM]	-29%	?	-39
COc1ccc(CNC(=O)c2cccc(S(=O)(=O)N3CCCCC3)c2)cc1OC	.	6.3µM*	.	?	.	-87*
C=CCOC(=O)/C(=C\c1cccc2ccccc12)NC(=O)c1ccccc1	-1%	7.9µM*	8%	25%	-1%	-18
CCC(C)(C)NC(=O)C(c1ccc(OC)cc1)N(C(=O)CCC(=O)Nc1cc(C)on1)c1cccc(F)c1 (centres undefined)	13%	?	7.1µM*	-15%	?	1
